PKA-R1A activ = activators of PKA-R1A holoenzyme, primary screen, biochemical, fluorescence polarization, Cy5-IP20, bovine R1A, mouse PKAc. cAMP-dependent protein kinase type I-alpha regulatory subunit (Bos taurus) + …. PKA-R1A dissociation; scaled: DMSO 0%, 113 µM cGMP 100%. activation, % at 11.4 µM. 340,000 compounds, 0.083% hits. AID 504707, 2011;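 active = percent activation above the mean of all tested compounds plus 3 SD, cut at about 19% in these data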;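 also: higher means more PKAc released from R1A so a rise in polarization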
Rpn11 inh = Rpn11 (PSMD14) deubiquitinase inhibitors, primary screen, biochemical, fluorescence polarization, uHTS | human 26S proteasome, Ub4-pepOG fluorescence polarization; 20S core pre-blocked with epoxomicin | calls only at 20 µM | 26S proteasome non-ATPase regulatory subunit 14 (Homo sapiens), O00487 | 360,000 compounds, 0.59% hits;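 active = inhibition at 20 µM, scaled to each plate's controls, above about 33%, limit read from the data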
PKA-R2B act = activators of PKA-R2B holoenzyme, primary screen, biochemical, fluorescence polarization, Cy5-IP20, human | cAMP-dependent protein kinase catalytic subunit beta (Homo sapiens) + cAMP-dependent … | PKA-R2B holoenzyme dissociation; R2B truncated from residue 108, S112A mutant; 0% DMSO only, 100% 113 µM cGMP | activation, % at 11.4 µM | 340,000 compounds, 0.079% hits | AID 504700, 2011;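 active = activation above a cutoff set at the mean over all compounds plus 3 SD, cut at about 18% in these data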;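 also: higher means more holoenzyme dissociation and a rise in polarization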
Target sequence (P31323 whole entry, looked up, other chains not shown, the tested form may be a part): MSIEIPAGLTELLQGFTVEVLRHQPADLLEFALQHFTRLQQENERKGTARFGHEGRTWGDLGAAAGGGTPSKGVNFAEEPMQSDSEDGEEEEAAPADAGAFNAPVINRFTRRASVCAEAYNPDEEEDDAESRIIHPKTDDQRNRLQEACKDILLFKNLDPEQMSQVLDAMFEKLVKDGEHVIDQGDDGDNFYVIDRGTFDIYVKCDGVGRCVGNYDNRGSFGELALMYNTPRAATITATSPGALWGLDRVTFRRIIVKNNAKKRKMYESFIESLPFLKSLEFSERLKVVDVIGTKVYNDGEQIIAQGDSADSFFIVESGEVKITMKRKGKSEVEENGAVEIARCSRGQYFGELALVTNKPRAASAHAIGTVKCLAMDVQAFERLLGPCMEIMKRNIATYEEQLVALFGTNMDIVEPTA
Neddyl block = inhibitors of cullin neddylation, primary screen, biochemical, TR-FRET, uHTS, NAE and Ubc12 | 360,000 compounds, 0.58% hits | inhibition, % at 25 µM | NEDD8-conjugating enzyme Ubc12 (Homo sapiens) + NEDD8-activating enzyme E1 regulatory …; in the data active = inhibition above about 36%
Rpn11 inh conf = Rpn11 (PSMD14) deubiquitinase inhibitors, confirmation, biochemical, fluorescence polarization, single concentration | shares compounds with Rpn11 inh | 1,900 compounds, 29% hits | inhibition, % at 20 µM | purified human 26S proteasome, Ub4-pepOG fluorescence polarization; proteasome pretreated with epoxomicin
MMP-2 counter = MMP-2 enzyme inhibition, confirmation, counter-screen for RPN11 inhibitor project, biochemical, fluorescence, single concentration; shares compounds with Rpn11 inh; recombinant MMP-2, FRET peptide cleavage fluorescence; inhibition, % at 20 µM; 1,900 compounds, 4% hits; AID 602330, 2012;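 also: human MMP-2 activated beforehand with APMA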
Thrombin inh = bovine thrombin protease inhibition, confirmation, counter-screen for Rpn11 inhibitor project, biochemical, fluorescence polarization, single concentration; shares compounds with Rpn11 inh; AID 602333, 2012; bovine thrombin cleavage of Ub4-pepOG; inhibition, % at 20 µM; 1,900 compounds, 13% hits;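 active = mean inhibition at least 40% at 20 µM, or signal 3 deviations below plate average, so some actives read negative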;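 also: plate controls were thrombin with DMSO for no effect and buffer wells lacking thrombin for full effect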
* = called active by the depositor; i = inactive; · = not tested or not shown; + = active, no number. The list is not random: actives were taken first. Their share in the collection is about 1.3%. Rule as the data show it, unless noted: active = inhibition above about 40%; inactive = the rest.

SMILES	PKA-R1A activ	Rpn11 inh	PKA-R2B act	Neddyl block	Rpn11 inh conf	MMP-2 counter	Thrombin inh
Cc1cc(=O)oc2cc(NC(=O)c3ccc(OC(F)F)cc3)ccc12	-4.0	i	-1.2	·	·	·	·
CCCc1nc2oc3ccccc3c(=O)c2c(=O)n1-c1ccc(C)cc1	·	i	·	-3.8	·	·	·
CCCCN1C=C(C(=O)c2ccccc2)C(=O)CC1	-8.6	i	-8.9	-0.3	·	·	·
O=S(=O)(c1ccc(Cl)cc1)N1CCc2ccccc21	9.6	+	-7.7	-24.6	147.3*	-44.8	131.6*
COc1ccc(NC(=O)COc2nc3ccccc3nc2N2CCOCC2)c(OC)c1	1.3	i	6.8	-234.8	·	·	·
CC(C)N1CCc2c(sc(NC(=O)c3cc4cc([N+](=O)[O-])ccc4s3)c2C(N)=O)C1	-6.6	+	14.3	-35.0	22.2	14.7	-10.8
O=C(O)CC(C(=O)O)N1C(=O)/C(=C/C=C/c2ccco2)SC1=S (stereo not drawn)	6.8	+	4.7	18.9	96.6*	58.8*	20.4
O=C1NC(=Nc2ccccc2)S/C1=C/c1cccs1	-7.9	i	2.5	-12.1	·	·	·
CCN1C(=O)/C(=C/C=C2/Sc3ccccc3N2CCO)SC1=S	7.8	+	-6.6	-41.1	25.8	17.9	11.6
CCc1ccc(C(=O)COC(=O)c2ccc(-c3nnc(-c4ccccc4)o3)cc2)cc1	-11.1	+	0.3	-18.2	8.0	5.4	-12.5
CSCC[C@@H](CO)NC(=O)[C@H]1O[C@@H](n2ccc(=O)[nH]c2=O)[C@H](O)[C@@H]1O	·	i	·	1.4	·	·	·
CCOC(=O)C1(C)CCCN1C(=O)c1ccc(C(=O)OC)cc1 (stereo not drawn)	·	i	·	1.7	·	·	·
CCN(CC)S(=O)(=O)c1ccc2c(c1)N(CC(=O)Nc1cccnc1Cl)C(=O)CO2	-1.5	i	-3.1	3.6	·	·	·
COc1cc(/C=C/c2ccc3cccc(O)c3n2)c(Br)cc1O	0.2	+	-5.8	3.3	12.0	-21.4	0.7
COc1ccc(N=Nc2nc(-c3ccccc3)c(-c3ccccc3)[nH]2)cc1	-4.8	+	-10.4	-119.6	8.4	13.1	-6.5
COc1ccc(Cl)cc1C(=O)Nc1cccc(-c2ccc3nncn3n2)c1	-9.7	+	2.0	-9.6	75.6*	16.2	13.8
COCCOC(=O)C1=C(C)NC(=O)NC1c1c(OC)ncnc1OC (stereo not drawn)	-2.7	+	2.5	-11.1	-10.6	-6.3	-10.2
CCCCN=c1scc(-c2ccc3c(c2)NC(=O)CO3)n1N=C1CCCC1	-9.9	+	-14.0	0.0	41.9*	15.6	28.0
O=S(=O)(c1ccc(Br)s1)N1CCN(c2ccccc2)CC1	9.4	+	-5.9	-2.1	21.5	-0.9	21.4
CC(C)C(=O)Nc1ccc(NC(=S)NC(=O)c2cc3ccccc3o2)cc1	1.2	i	-9.6	6.3	·	·	·
Cn1c(-c2c(N)n(CCCc3ccccc3)c3nc4ccccc4nc23)nc2ccccc21	4.7	+	-12.4	·	35.4	-7.0	22.7
CCOC(=O)C1=C(C)N=c2s/c(=C\c3ccc(O)c([N+](=O)[O-])c3)c(=O)n2C1c1ccccc1OC (stereo not drawn)	4.8	+	-5.1	-55.7	23.6	-20.6	-4.0
CC(C)(C)S(=O)N1Cc2cc(C(=O)Nc3ccc(-c4ccccc4)cc3)nc(-c3cccc(-c4cc5ccccc5o4)c3)c2[C@@H]1CCO (stereo partly drawn)	·	i	·	22.3	·	·	·
CCc1cc(=O)oc2cc(OCC=C(C)C)ccc12	7.9	i	-5.2	32.7	·	·	·
COc1ccc(-c2ccc(NC(=O)c3ccc(Br)o3)cc2)nn1	-13.1	+	0.1	-32.1	13.0	16.1	-20.7
SMILES	PKA-R1A activ	Rpn11 inh	PKA-R2B act	Neddyl block	Rpn11 inh conf	MMP-2 counter	Thrombin inh
CCN(CC(=O)Nc1c(F)cccc1F)C(=O)c1cccn1C	11.3	i	5.8	-10.8	·	·	·
Cc1ccccc1S(=O)(=O)NC(=O)C1(C)CCN1C(=O)Cc1ccc(C(C)(C)C)cc1 (stereo not drawn)	·	i	·	17.4	·	·	·
O=C(Cn1c2ccccc2c(=O)c2ccccc21)N/N=C/c1cc([N+](=O)[O-])ccc1N1CCCCCC1	-8.9	+	2.2	17.0	19.4	7.7	11.9
O=C(/C(=C(\[O-])c1ccccc1)[n+]1ccc2ccccc2c1)c1ccccc1	-8.3	+	-4.9	-5.8	-33.9	-47.0	-38.4
N#Cc1ccc(C23CC4(C2)[C@H](CN(Cc2cccnc2)[C@@H]4c2ccccc2)C3c2ccccc2)cc1 (stereo partly drawn)	3.5	i	-0.2	-22.4	·	·	·
CC1=CC(=C2N=C(c3ccccc3)OC2=O)C=C(C)O1	-16.1	+	-4.6	-17.3	152.4*	-55.7	9.1
Cc1cc(C=C2C(=O)c3ccccc3C2=O)c(C)n1-c1ccc(C(=O)O)cc1	4.5	+	-0.2	-10.4	9.3	-21.9	11.9
Cc1cc(C)n2c(NC3CCCCC3)c(CC(C)C)nc2n1	·	·	·	12.4	·	·	·
CC(=O)c1ccc(NC(=O)CSc2n[nH]c(-c3cccnc3)n2)cc1	-5.6	i	-15.0	3.4	·	·	·
Cc1cc(C)c(NS(=O)(=O)c2ccc3c(c2)oc(=O)n3C)c(C)c1	9.2	i	3.2	-11.7	·	·	·
COc1ccc(NC(=O)c2cccc(S(=O)(=O)NCc3ccccc3)c2)cc1S(N)(=O)=O	8.8	i	-0.9	-2.6	·	·	·
Nc1ccc(C(=O)Nc2ccc3c(O)cc(S(=O)(=O)O)cc3c2)cc1	6.4	i	-6.0	-15.0	·	·	·

Bioassay records from PubChem BioAssay.
